# RGS16-Gao: regulators of human RGS16-Galphao interaction; O15492+P09471; bead-based flow cytometry RGS16-Galphao binding, fluorescence; actives lie on both sides; binding response (% of control), % at 10 µM; 0.38% of 220,000 active;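 also: Galphao activated by GDP with aluminum fluoride before binding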
# RGS4-Gao reg: modulates binding of RGS4 to human Galphao. Multiplexed bead flow cytometry; actives lie on both sides. binding response (% of control), % at 10 µM. 0.33% of 220,000 active; in the data active = binding response below about 49% or above about 150%; inactive = in between;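 also: fluorescent Galphao activated with aluminum fluoride binding bead-coupled RGS4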
# Target sequence (P09471 whole entry, looked up): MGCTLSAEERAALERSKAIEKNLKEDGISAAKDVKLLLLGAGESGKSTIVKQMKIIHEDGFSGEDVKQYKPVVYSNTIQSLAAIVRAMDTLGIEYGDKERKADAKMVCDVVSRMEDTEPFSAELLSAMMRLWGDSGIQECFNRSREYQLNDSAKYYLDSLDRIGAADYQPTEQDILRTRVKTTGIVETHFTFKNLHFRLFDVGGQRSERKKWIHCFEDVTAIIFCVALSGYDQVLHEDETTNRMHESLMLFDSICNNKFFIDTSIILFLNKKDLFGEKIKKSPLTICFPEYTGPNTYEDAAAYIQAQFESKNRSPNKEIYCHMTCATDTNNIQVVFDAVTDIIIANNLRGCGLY
# RGS7-Gao reg: modulates binding of RGS7 to human Galphao. binding response (% of control), % at 10 µM. P09471. 0.35% of 220,000 active. Multiplexed bead flow cytometry; actives lie on both sides. AID 1439; in the data active = binding response below about 49% or above about 150%; inconclusive = no clear call, values can overlap the other calls; inactive = in between;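 also: fluorescent Galphao held in activated GDP-AlF4 state binding bead-coupled RGS7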
# GSH fluor: compound fluoresces at 488/530 nm on GSH beads; GSH beads flow cytometry, compound fluorescence 488/530 nm; hits give high values; fluorescence (KMESF) at 10 µM; 0.25% of 190,000 active; in the data active = fluorescence above about 89;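 also: glutathione beads carrying GST-tagged Bcl family fusion proteins plus one bare bead set; values are compound well signal with DMSO vehicle wells as background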
# RGS8-Gao: regulators of human RGS8-Galphao interaction; P09471; multiplexed bead flow cytometry, RGS8-Galphao binding; actives lie on both sides; response (percent of control binding), % at 10 µM; 0.34% of 220,000 active; AID 1423; in the data active = response below about 60% or above about 140%; inactive = in between;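 also: Galphao activated as the GDP aluminium fluoride complex binding bead-coupled RGS8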
# Avidin fluor: avidin bead compound fluorescence profile | Avidin beads, compound fluorescence 488/530 nm, flow cytometry; hits give high values | fluorescence (KMESF) at 10 µM | 0.38% of 220,000 active | AID 1775; in the data active = fluorescence above about 47
# RGS4-Gao HTS: modulates binding between human RGS4 and Galphao; multiplexed bead flow cytometry, RGS–Galpha-o binding; shares compounds with RGS16-Gao; AID 1504; RGS4–Galpha-o binding response, % at 10 µM; 99% of 1,600 active;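 also: fluorescently labeled Galpha-o bound to GDP with aluminium fluoride binding biotinylated RGS beads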
# Target sequence (P09471 whole entry, looked up): as above
# Target sequence (P49798 whole entry, looked up): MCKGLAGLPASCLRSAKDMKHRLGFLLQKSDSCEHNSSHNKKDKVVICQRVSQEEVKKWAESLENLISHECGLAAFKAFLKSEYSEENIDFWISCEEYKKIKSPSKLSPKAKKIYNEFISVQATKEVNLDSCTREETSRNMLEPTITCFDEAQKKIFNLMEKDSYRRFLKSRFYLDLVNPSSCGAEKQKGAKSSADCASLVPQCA
# Avidin counter: biotin-avidin bead binding disruption counter-screen; streptavidin beads, fluorescein-biotin binding, flow cytometry; 1,700 tested, under 10 active; inhibition, % at 10 µM; shares compounds with RGS16-Gao;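 active = inhibition above 50%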;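 also: median green fluorescence of gated singlet beads compared with DMSO control wells; 0% = DMSO wells and 100% = complete loss of bead fluorescence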
# RGS8-Gao confirm: confirmation of regulators of human RGS8-Galphao interaction. shares compounds with RGS16-Gao. bead-based flow cytometry RGS8-Galphao binding, fluorescence; actives lie on both sides. binding response (% of control), % at 10 µM. 3% of 1,700 active; in the data active = binding response below about 72% or above about 130%; inactive = in between;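 also: Galphao activated as GDP AlF4 complex before binding bead RGS8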
# RGS7-Gao single: confirmation of regulators of human RGS7-Galphao interaction. shares compounds with RGS16-Gao. bead-based flow cytometry RGS7-Galphao binding; actives lie on both sides. response (percent of control binding), % at 10 µM. 7.8% of 1,700 active. AID 1837; in the data active = response below about 75% or above about 130%; inactive = in between;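 also: fluorescent Galphao activated with GDP and aluminum fluoride binding bead-coupled RGS7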
# RGS16-Gao single: RGS16-Galphao interaction regulation, single point confirmation | shares compounds with RGS16-Gao | bead-based flow cytometry, RGS16-Galphao binding; actives lie on both sides | response (% of control binding), % at 10 µM | 4% of 1,700 active | AID 1838; in the data active = response below about 74% or above about 130%; inactive = in between;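 also: Galphao activated as the GDP aluminium fluoride complex binding bead-coupled RGS16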
# RGS4-Gao single: RGS4-Galphao interaction regulation, single point confirmation. shares compounds with RGS16-Gao. RGS4-Galphao binding, multiplexed bead flow cytometry; actives lie on both sides. binding response (% of control), % at 10 µM. 4% of 1,700 active; in the data active = binding response below about 74% or above about 130%; inactive = in between
# RGS19-Gao single: confirmation of regulators of human RGS19-Galphao interaction | shares compounds with RGS16-Gao | bead-based flow cytometry RGS19-Galphao binding; actives lie on both sides | response (percent of control binding), % at 10 µM | 5% of 1,700 active | AID 1841; in the data active = response below about 50% or above about 160%; inactive = in between;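 also: 100% = no compound control and 0% = blank background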
# An asterisk follows results filed as active; ? = inconclusive; . = not tested or not shown; [ ] = remark or other dose. Rows were chosen to be rich in hits. Some 1.2% of all compounds tested hit in one or more screens of this group. Unless noted, no rule for the calls is given here.
SMILES,RGS16-Gao,RGS4-Gao reg,RGS7-Gao reg,GSH fluor,RGS8-Gao,Avidin fluor,Avidin counter,RGS8-Gao confirm,RGS7-Gao single,RGS16-Gao single,RGS4-Gao single,RGS19-Gao single,others
COc1ccc(CNC(C)C(=O)Nc2ccc3ccccc3c2)cc1OC (stereo unspecified),98,99,?,13,101,9,.,.,.,.,.,.,
O=C(NCc1cccnc1)c1ccc(COc2cccc3ccccc23)o1,41,49*,47*,18,56*,3,2,102,95,101,100,91,
Cc1ccc(N=Nc2ccc(O)c3ncccc23)cc1C,100,96,92,10,99,10,.,.,.,.,.,.,
COc1ccc(CC(=O)OCC(=O)NCc2ccccc2Cl)cc1OC,176*[activator],160*[activator],162*[activator],15,159*[activator],22,0,104,96,104,97,99,
CN1CCN(CC(=O)Nc2c(C#N)cnn2-c2ccccc2)CC1,101,107,?,.,101,27,.,.,.,.,.,.,
CC(=O)C1=C(O)C(=O)N(Cc2cccnc2)C1c1ccc(Cl)cc1 (stereo unspecified),100,100,102,16,100,21,.,.,.,.,.,.,
CC(C)(C)OC(=O)N1CCC(c2cc(=O)n3[nH]c(-c4ccc(Cl)cc4)cc3n2)CC1,6,33*,44*,23,47*,0,-2,102,95,101,99,88,
Cc1cc(C)c2c(N)c(C(=O)NCC3CCCCC3)sc2n1,104,98,103,9,100,10,.,.,.,.,.,.,
CCOC(=O)C(c1ccccc1)C(Nc1ccccc1)c1ccccn1 (stereo unspecified),91,93,?,.,95,6,.,.,.,.,.,.,
Nc1ccc(-c2nc3c(Cl)cc(N)cc3[nH]2)cc1,89,78,26*,2,63,1,1,103,100,107,101,128,RGS4-Gao HTS=78*
CCC(=O)NC(c1ccc(C)cc1)c1cc([N+](=O)[O-])c2cccnc2c1O (stereo unspecified),13,68,72,9,58*,1,0,89,89,85,95,42*,RGS4-Gao HTS=68*
O=C(CSc1nc2cc(Cl)ccc2s1)c1ccco1,98,96,95,8,99,15,.,.,.,.,.,.,
CCCOc1ccc(C(CC(=O)O)NC(=O)c2cccs2)cc1 (stereo unspecified),99,100,103,27,101,33,.,.,.,.,.,.,
O=C(N/N=C/c1cc([N+](=O)[O-])ccc1O)c1cc(-c2ccccc2)nc2ccccc12,34,54,42*,11,67,2,0,99,97,98,101,92,RGS4-Gao HTS=54*
O=C(/C=C/c1ccc([N+](=O)[O-])cc1)NCCSc1ccccc1,94,106,107,38,104,7,.,.,.,.,.,.,
COc1cc(C(=S)N2CCOCC2)cc(OC)c1O,99,93,?,.,97,6,.,.,.,.,.,.,
OCCCN1CCN(CCCOc2ccccc2-c2ccccc2)CC1,179*[activator],107,110,6,116,13,1,102,103,104,104,95,RGS4-Gao HTS=107*
COc1ccccc1OCCOCCOc1ccc(C)cc1Br,22*,89,89,10,80,7,-2,101,98,100,101,96,RGS4-Gao HTS=89*
CC(=O)N1C(Nc2ccc(Cl)cc2)CCN1c1ccccc1 (stereo unspecified),.,.,.,16,.,.,-1,102,98,98,101,88,
Cc1cc(NC(=O)CSc2ccc3ccccc3c2)no1,.,.,.,29,.,.,-1,99,98,96,97,104,
CCC(=O)Nc1cc(ON=C(C)C)cc([N+](=O)[O-])c1,39,-40*,-15*,14,34*,-2,-2,99,99,101,98,102,
O=C(CCN1CCC(c2ccc(Cl)s2)=N1)c1ccc(Cl)s1,102,98,?,.,100,3,.,.,.,.,.,.,
O=c1c2ccccc2sn1-c1cc(S(=O)(=O)N2CCOCC2)ccc1N1CCCC1,-21*,86,100,24,41*,-1,-1,38*,90,10*,78,4.4*,RGS4-Gao HTS=86*
O=C(C/C=N\OCc1ccc([N+](=O)[O-])cc1)Nc1ccc(Br)cc1,101,106,157*[activator],18,101,38,-1,96,95,92,96,85,RGS4-Gao HTS=106*
CCCSc1nnc2c(n1)OC(c1cccn1C)N(C(C)=O)c1ccccc1-2 (stereo unspecified),108,104,103,25,105,10,.,.,.,.,.,.,
SMILES,RGS16-Gao,RGS4-Gao reg,RGS7-Gao reg,GSH fluor,RGS8-Gao,Avidin fluor,Avidin counter,RGS8-Gao confirm,RGS7-Gao single,RGS16-Gao single,RGS4-Gao single,RGS19-Gao single,others
Cc1ccc2cc(CCNS(=O)(=O)c3ccc(F)cc3)c(=O)[nH]c2c1,99,96,95,23,98,7,.,.,.,.,.,.,
O=C(CSc1nnc(-c2cccnc2)s1)Nc1ccc(C(=O)O)cc1,95,98,100,19,99,10,.,.,.,.,.,.,
Cc1[nH]nc2c1/C(=N\O)CCC2,94,94,91,24,95,8,.,.,.,.,.,.,
O=C(Nc1cccc(F)c1)NC1CCN(Cc2ccccc2)CC1,98,101,98,12,101,7,.,.,.,.,.,.,
CC1=C(C(=O)Nc2ccc(F)c(F)c2)C(c2cccs2)NC(=S)N1 (stereo unspecified),108,102,102,6,103,2,.,.,.,.,.,.,
CC(=O)c1ccc(NC(=O)C(C)OC(=O)c2ccc3c(c2)nc(C)n3-c2ccccc2)cc1 (stereo unspecified),219*[activator],112,110,13,132,6,-1,104,103,106,105,112,RGS4-Gao HTS=112*
Cc1c(C(=O)N/N=C/c2ccc(N(C)C)cc2)[nH]c2ccc(Cl)cc12,23*,94,95,9,66,4,-1,98,95,99,100,82,RGS4-Gao HTS=94*
COC(=O)c1sc2ccccc2c1N,104,98,98,17,102,7,.,.,.,.,.,.,
